Test results: PubChem BioAssay AID652054 (National Center for Advancing Translational Sciences (NCATS), 2013)
In all, about 360,000 compounds went through this assay and about 9,100 (2.5%) were called active. Not shown: some 4% with an inconclusive outcome. Cut-off read from the data, not from the text of the source: active = max response below about -50%; inconclusive = no clear call, values can overlap the other calls; inactive = above that. What follows is part of a selection rich in actives, with near analogues and random picks from the rest.

These compounds were tested against D(3) dopamine receptor (Homo sapiens) (UniProt P35462) (assay: qHTS of D3 Dopamine Receptor Antagonist: qHTS). Settings: D3R cells, DiscoveRx beta-arrestin luminescence, antagonist mode; hits give low values.
Text: D3 DARs represent a very important target for the treatment of several neuropsychiatric disorders. Indeed, one of the most promising therapeutic applications for the D3 DAR is in the area of addiction and related disorders. […] These findings have been observed with a number of addictive substances including cocaine, amphetamine, nicotine, and alcohol. […] Antagonism of the D3 DAR may also be therapeutic in the treatment of schizophrenia or psychosis. […] Since the D3 DAR is expressed in areas of the CNS associated with the control of mood and emotion, it has been hypothesized that selective antagonism of the D3 DAR may be effective in treating psychosis without inducing the motor side effects typically seen with D2 DAR antagonists.
This part of the project aims to discover novel antagonist.
NIH Chemical Genomics Center [NCGC]
NIH Molecular Libraries Probe Centers Network [MLPCN]
Assay Submitter (PI): David Sibley, NINDS
Freshly passaged cells are plated in 1536 well white, solid bottom plates at a density of 1500 cells/well in 3microl of complete media. After an overnight incubation at 37 degrees C in 5% CO2, cells are loaded with 23nl of test compound from the compound library (as well as dopamine controls) using a 1536 pintool and incubated at 37 degrees C for 90 minutes. Two microliters of DiscoveRx reagent is then added to all cells, and they are incubated for an additional 30 - 60 minutes at room temperature. Following incubation, luminescence is measured on a ViewLux CCD-based luminometer reader using a 20 sec exposure time.
% is set by controls: 0 for no effect and ±100 for the full control effect.

Sequence of D(3) dopamine receptor (Homo sapiens) (P35462 whole entry, looked up): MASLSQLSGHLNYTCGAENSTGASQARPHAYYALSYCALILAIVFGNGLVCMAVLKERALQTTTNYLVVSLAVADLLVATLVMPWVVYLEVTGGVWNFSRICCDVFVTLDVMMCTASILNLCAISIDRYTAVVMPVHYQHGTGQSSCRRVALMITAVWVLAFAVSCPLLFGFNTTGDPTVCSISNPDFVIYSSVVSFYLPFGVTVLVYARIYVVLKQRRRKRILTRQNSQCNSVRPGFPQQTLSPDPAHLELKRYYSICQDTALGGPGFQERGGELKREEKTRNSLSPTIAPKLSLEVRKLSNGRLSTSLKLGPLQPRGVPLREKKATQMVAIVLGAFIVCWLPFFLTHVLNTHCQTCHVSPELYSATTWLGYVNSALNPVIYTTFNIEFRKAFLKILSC

Max response, negative = inhibition, inactive:
CCc1nc2c(OCc3ccc(C(F)(F)F)cc3)cccn2c1N(C)C(=O)CC(C)C 3.13%
C[C@@H]1CN([C@H](C)CO)S(=O)(=O)c2ccc(C#C[C@@H](C)O)cc2O[C@@H]1CN(C)Cc1ccc(-c2ccccc2)cc1 4.33%
COc1cccc(NC(=O)Nc2ccc(F)cc2)c1 3.65%
O=c1cc(CN2CCCCCCC2)c2c(ccc3ccccc32)o1 5.7%
Cc1cc2c(cc1C)N1C(=O)c3cc4ccccc4cc3NC(=O)C1C(=O)N2 (stereo not drawn) 0%
Nc1ccccc1-c1nc2ccncc2[nH]1 -1.55%
Cc1cccc(C)c1NC(=O)C(c1ccc(C(F)(F)F)cc1)n1c(=O)c(-c2ccco2)nc2ccccc21 (stereo not drawn) -12.7%
CC1(C(=O)NCc2ccccc2)CN(S(C)(=O)=O)CC(=O)N1CC(F)(F)F (stereo not drawn) 17.5%
Cc1ccc(-c2nc3ccc(Br)cn3c2Cc2ccccc2C(F)(F)F)cc1 -15%
CC(=O)NC1C(Oc2ccc(C=O)cc2)OC(COC(C)=O)C(OC(C)=O)C1OC(C)=O (stereo not drawn) 14.4%
COc1ccccc1/C=C/C=N/NC(=O)CN1CCN(Cc2ccccc2)CC1 -17.6%
CCCCCc1c(-c2ccc(OC)c(OC)c2)ncn1CCc1ccccc1OC -3.21%
Cc1cc(C)n(-c2c(F)c(F)c(COC(=O)c3ccccc3)c(F)c2F)n1 -2%
C[C@H](CO)N1C[C@H](C)[C@@H](CN(C)S(=O)(=O)c2ccc(F)cc2)OCc2cnnn2CCCC1=O -22.3%
Cc1ccc(NC(=O)COC(=O)CN2CCSC2=O)cc1F 37.5%
CC1=C(C(=O)Nc2cccc(C(=O)NCC(C)c3ccccc3)c2)SCCO1 (stereo not drawn) 104%
O=C(NC1CCCC1)C1c2ccccc2OCC(=O)N1Cc1ccccc1 (stereo not drawn) 4.78%
CCOC(=O)c1ccc(-c2ccc(C(=O)Nc3cccnc3)o2)cc1 9.54%
Cc1cc(C)c(NC(=O)CN2CCCCCC2)c(C)c1 1.9%
Cc1ccc2[nH]c(=O)c(CN3CCCCC3)c(-c3ccccc3)c2c1 16.1%
CCOC(=O)[C@]12CCCC=C1N(Cc1cccc3ccccc13)C(=O)[C@H](CC(=O)NCC13CC4CC(CC(C4)C1)C3)C2 -25.2%
CC(C)NC(=O)C1(C)CCCCN1Cc1cccc(C(F)(F)F)c1 (stereo not drawn) 0%
COC(=O)[C@@]12C[C@@H](CC(=O)N3CCCCC3)C(=O)N(Cc3ccc4c(c3)OCO4)C1=CCC(C)(C)C2 -15.1%
Cc1cccc(C)c1NC(=O)CSc1nc2c([nH]1)c(=O)n(C)c(=O)n2C -7.1%
CC1(C(=O)NCc2ccc3c(c2)OCO3)CCN1C(=O)Cc1cccs1 (stereo not drawn) 27.8%
COc1ccc(OCC(=O)NNC(=O)C2CCC2)cc1 -0.824%
COc1ccc(CN2C(=O)C(CC(=O)NC3CCCCC3)CC(C(=O)N3CCOCC3)=C2C)cc1 (stereo not drawn) -7.02%
Cc1nnc(SCC(=O)Nc2cccc(N)c2)n1-c1ccccc1 9.89%
CC(C)C[C@@H](COCc1ccc(Cl)cc1)N1CCN(C(=O)c2ccc(Cl)cc2Cl)CCC1=O 11.5%
Cc1ccc(S(=O)(=O)N2C[C@@H](C)[C@]3(C2)[C@H](O)[C@H](OC(=O)NCc2ccccc2)C[C@H]2C(=O)N(c4ccccc4)C(=O)[C@H]23)cc1 18.6%
O=S1(=O)CC(N2CCSCC2)CN1Cc1cn(Cc2cccc(Cl)c2)nn1 (stereo not drawn) 26.4%
Oc1[nH]c2ccccc2c1N=Nc1c(F)c(F)c(F)c(F)c1F 17.9%
Cc1ccc(CN2CCN(Cc3cn(C)nc3-c3ccccc3)CC2CCO)o1 (stereo not drawn) 3.14%
O=C(Cc1ccc([N+](=O)[O-])cc1)N/N=C/c1ccco1 3%
COc1ccc(CN2CN(C(C)C)CSC2=S)cc1 -12.9%
Cc1nnc(NC(=O)CCCOc2ccccc2)s1 14.4%
Cc1cccc(C)c1NC(=O)N1CC=C(n2c(=O)[nH]c3ccccc32)CC1 0%
CCCN1C2CCCC1CC(NC(=O)c1cccc(OC)c1)C2 (stereo not drawn) 9.66%
CC1=C(C(=O)N(C(C)C)C(C)C)CC(CC(=O)NCCCCc2ccccc2)C(=O)N1CCC1=CCCCC1 (stereo not drawn) -16.1%
OCCC#Cc1ccc(CN2CCN(Cc3ccsc3)C(CCO)C2)cc1 (stereo not drawn) -22.9%
CCCNC(=O)c1cc(C2CCCCN2S(=O)(=O)c2cn(C)cn2)on1 (stereo not drawn) 0.438%
COc1ccccc1NC(=O)C(CC(=O)O)Cc1cc(C)cc(C)c1 (stereo not drawn) -7.58%
N#CCCN(C(=S)Nc1ccc(Cl)c(Cl)c1)C1CCCCC1 2.54%
CN(C)CCCOc1ccc(-c2ccc3nccn3c2)cn1 1.66%
COc1ccccc1Cc1c(-c2ccc(Cl)cc2)nc2ccc(Cl)cn12 6.17%
COc1ccc(C(C)(O)c2nc(-c3cc(F)cc(F)c3)cs2)cc1 (stereo not drawn) 2.54%
COc1ccc(-c2ccc(CN3C(C(C)C)C(=O)N(Cc4cn(CC5CCCCC5)nn4)CCS3(=O)=O)cc2)cn1 (stereo not drawn) 14.3%
CCOC(=O)c1cc(-c2sc(NC(=O)c3ccccc3)nc2C)n(CCO)n1 -12.9%
CC1(C(=O)Nc2cccc(Oc3ccccc3)c2)CCN1Cc1ccccc1Cl (stereo not drawn) 11.7%
CCOC(=O)[C@]12CCCC=C1N(CCC1=CCCCC1)C(=O)[C@H](CC(=O)N1CCOCC1)C2 -20.5%
O=C(Cn1c(=O)sc2ccccc21)Nc1ccc2c(c1)OCCO2 7.52%
Cc1nc(C(F)(F)F)ccc1C(=O)N1CCC1(C)C(=O)NS(=O)(=O)c1ccccc1 (stereo not drawn) 25.3%
Cc1cc(Br)cn2c(Cc3ccsc3)c(-c3ccc(C#N)cc3)nc12 3.93%
CCN(CC)C(=O)CC(c1ccc2c(c1)OCO2)c1c(OC)cc(OC)c2c(-c3ccccc3)cc(=O)oc12 (stereo not drawn) 0.75%
CCOC(=O)C1CCN(C(=O)COc2cccc3ccccc23)CC1 2.44%
COc1ccc(NS(=O)(=O)c2cccc3nsnc23)cc1Cl -6.5%
Cc1ccc([C@H]2N[C@]3(CCCN(CC4CCCCC4)C3=O)[C@H]3C(=O)N(Cc4ccccc4)C(=O)[C@@H]23)cc1 0.653%
COc1cccc(OC)c1C(=O)N1CCN(Cc2ccccc2F)CC1 -6.64%
CCCCNC(=O)C[C@@H]1C[C@@]2(C(=O)OCC)CCC=C2N(Cc2ccco2)C1=O -17.5%
CO[C@@H]1CN(C)C(=O)c2cc(NC(=O)C3CC3)ccc2OC[C@H](C)N(C(=O)CN2CCOCC2)C[C@@H]1C -4.53%
COc1ccc(N2CCN(CCNC(=O)Nc3cc(Cl)ccc3Cl)CC2)cc1 -2.75%
C[C@@H]1CN([C@@H](C)CO)C(=O)c2cc(Br)cnc2O[C@@H]1CN(C)C(=O)C1CCCCC1 22.5%
Cc1cn([C@H]2C[C@H](O)[C@@H](CNC(=O)[C@H](N)Cc3cccnc3)O2)c(=O)[nH]c1=O 22.6%
CC1CCN(CCC(=O)Nc2ccccc2)CC1 -0.851%
COC(=O)[C@@]12C[C@@H](CC(=O)N3CCC(c4ccccc4)CC3)C(=O)N(Cc3ccccc3)C1=CCC(C)(C)C2 15.3%
COc1ccc(/C=C2\SC(=S)N(CCC(=O)N3CCOCC3)C2=O)cc1OC -14.3%
Cc1ccc(S(=O)(=O)N2CCOCC2)cc1NC(=O)c1ccncc1 -9.56%
CC(C)NS(=O)(=O)c1ccc(NC(=O)c2cccnc2)cc1 0%
CC(=O)N1Cc2cc(C(=O)NCc3cccc(F)c3)nc(-c3cccc(C4=CCCCC4)c3)c2[C@H]1CCO 40.6%
COc1ccc(NC(=O)c2ccc(C#CC(C)(C)O)cc2)cc1 -1.8%
CCNC(=O)C1(C)CCN(C(=O)c2ccccc2)C1 (stereo not drawn) 0%

Max response, negative = inhibition, active:
Cc1ccc(N(CC(O)CN2CCCC2)S(=O)(=O)c2ccccc2)cc1 (stereo not drawn) -57.8%
Cc1ccc(Cc2cnc(NC(=O)/C(C#N)=C/c3ccc(-c4cccc([N+](=O)[O-])c4)o3)s2)cc1 -59.9%
Cc1ccc(S(=O)(=O)NC(=O)N2CCCN(Cc3ccc(F)cc3)CC2)cc1 -51.3%
O=C1C=C(c2cccc(Cl)c2O)C[C@@H](c2ccc(F)cc2)C1 -58.3%
COc1ccc(Cl)cc1NC(=O)NCC1CCN(Cc2ccccc2F)CC1 -85.7%
CCc1ccc(NC(=O)CN2CCC(C(=O)c3ccc(OC)cc3)CC2)cc1 -50.9%
Cc1ccn2cc(C(=O)NC3CCN(Cc4ccccc4)CC3)nc2c1 -65.2%
CC(Nc1nc(N2CCCC2)nc2ccccc12)c1ccccc1 (stereo not drawn) -74.8%
c1ccc2cc(OCCN3CCCC3)ccc2c1 -61.2%
Cc1cc(C)c2c(=O)[nH]c(SCC(=O)Nc3ccc(Br)cc3)nc2n1 -52.3%
Cn1c(-c2ccc(F)cc2)cnc1SCC(=O)NCc1ccco1 -51.9%
Cc1ccc(S(=O)(=O)Nc2nc3ccccc3nc2N2CCc3ccccc3C2)cc1 -50.8%
Cn1cnnc1Sc1ccc(S(C)(=O)=O)cc1[N+](=O)[O-] -78.8%
COc1ccccc1CN1CCN(C(c2ccccc2)c2ccccc2)CC1 -95.1%
CCc1nc2c(OCCOc3ccccc3)cccn2c1N(C)C(=O)c1ccc(OC)cc1 -76.4%
O=C(CC1NCCc2ccccc21)Nc1cccc(Cl)c1 (stereo not drawn) -95.5%
COc1ccc(Br)c(Cn2c(C)c(C(=O)NCc3cccs3)sc2=O)c1 -59.3%
